Experimental findings from paper PMC9838217, “Structure of SALL4 zinc finger domain reveals link between AT-rich DNA binding and Okihiro syndrome” are described below.

Common to all, as to assay: HT-SELEX; high values mean tight binding
Settings in all cases: protein: recombinant; vector His6-GST; dsDNA, one strand shown

One assay addresses T1, SALL4 ZFC4 WT (HT-SELEX) (Mus musculus, UniProt Q8BX22 870-940).
T1 sequence: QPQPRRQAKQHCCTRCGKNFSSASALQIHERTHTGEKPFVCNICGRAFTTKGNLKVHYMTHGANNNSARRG
The method in brief:
(§1)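 Purified recombinant mouse SALL4 zinc finger cluster 4 (residues 870–940, 1 µg) was incubated with library DNA (1.5 µg first cycle, 200 ng later) in 100 µl of 10 mM Tris–HCl pH 7.5, 50 mM NaCl, poly(dI-dC) and DTT for 10 min at room temperature, with Ni2+ bead capture and reselection for up to 6 cycles in triplicate. MiSeq reads were scanned for 6-mers. Binding signal is each canonical k-mer's read fraction as fold change relative to the initial random library.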

The target of assay [1] is T2, SALL4 ZFC4 R900W (HT-SELEX) (Mus musculus, UniProt Q8BX22 870-940, R900W).
T2 sequence: T1 sequence with R31W
The method in brief:
as §1

The target in assay [2] is T3, SALL4 ZFC4 G921D (HT-SELEX) (Mus musculus, UniProt Q8BX22 870-940, G921D).
T3 sequence: T1 sequence with G52D
The method in brief:
as §1

Changes are numbered by the printed parent chain.

In the case of ACTGGA, the binding signal with SALL4 ZFC4 WT (HT-SELEX) was determined as 0.84 ± 0.022 fold-change vs cycle 0; in assay [1], 0.993 ± 0.0196 fold-change vs cycle 0; in assay [2], 1.01 ± 0.0605 fold-change vs cycle 0.
On the same counts, the results for CGAAAC are 0.59 ± 0.0153 fold-change vs cycle 0, 0.676 ± 0.0229 fold-change vs cycle 0 and 0.748 ± 0.0402 fold-change vs cycle 0.
CTCAAC: the binding signal is 0.775 ± 0.0132 fold-change vs cycle 0 in the assay with SALL4 ZFC4 WT (HT-SELEX), 0.9089 ± 0.00888 fold-change vs cycle 0 in assay [1] and 0.928 ± 0.0107 fold-change vs cycle 0 in assay [2].
On the same counts, the results for TGAGAA are 1.37 ± 0.0413 fold-change vs cycle 0, 1.49 ± 0.0497 fold-change vs cycle 0 and 1.38 ± 0.0987 fold-change vs cycle 0.
For ACCTCA, in that order: 0.854 ± 0.0441 fold-change vs cycle 0, 0.976 ± 0.0441 fold-change vs cycle 0 and 1.04 ± 0.0599 fold-change vs cycle 0.
As to AGATCT, the binding signal with SALL4 ZFC4 WT (HT-SELEX) stood at 1.31 ± 0.115 fold-change vs cycle 0; in assay [1], 1.45 ± 0.063 fold-change vs cycle 0; in assay [2], 1.47 ± 0.0799 fold-change vs cycle 0.
On the same counts, the results for CCTACG are 0.357 ± 0.0238 fold-change vs cycle 0, 0.443 ± 0.0174 fold-change vs cycle 0 and 0.524 ± 0.0668 fold-change vs cycle 0.
On to CTTTAC, for which the binding signal was 1.34 ± 0.0196 fold-change vs cycle 0 with SALL4 ZFC4 WT (HT-SELEX), 1.5 ± 0.0474 fold-change vs cycle 0 in assay [1] and 1.36 ± 0.0809 fold-change vs cycle 0 in assay [2].
On to CACCTA, for which the binding signal was 0.824 ± 0.0556 fold-change vs cycle 0 in the assay with SALL4 ZFC4 WT (HT-SELEX), 0.915 ± 0.0444 fold-change vs cycle 0 in assay [1] and 0.976 ± 0.0474 fold-change vs cycle 0 in assay [2].
With AGTTCA, the binding signal with SALL4 ZFC4 WT (HT-SELEX) amounted to 1.42 ± 0.0499 fold-change vs cycle 0; in assay [1], 1.55 ± 0.0608 fold-change vs cycle 0; in assay [2], 1.44 ± 0.0878 fold-change vs cycle 0.
On the same counts, the results for GCTACC are 0.35 ± 0.0217 fold-change vs cycle 0, 0.419 ± 0.0155 fold-change vs cycle 0 and 0.543 ± 0.0413 fold-change vs cycle 0.
On to TCACAA, for which the binding signal in the assay with SALL4 ZFC4 WT (HT-SELEX) was 1.2 ± 0.0727 fold-change vs cycle 0; in assay [1] it was 1.32 ± 0.0623 fold-change vs cycle 0; in assay [2] it was 1.29 ± 0.11 fold-change vs cycle 0.
On the same counts, the results for CCACAC are 0.35 ± 0.0241 fold-change vs cycle 0, 0.414 ± 0.0369 fold-change vs cycle 0 and 0.516 ± 0.0626 fold-change vs cycle 0.
Regarding CCAAAC, the binding signal worked out at 0.6318 ± 0.0044 fold-change vs cycle 0 in the assay with SALL4 ZFC4 WT (HT-SELEX), 0.729 ± 0.0202 fold-change vs cycle 0 in assay [1] and 0.813 ± 0.0511 fold-change vs cycle 0 in assay [2].
For GAATGA, in that order: 1.42 ± 0.0437 fold-change vs cycle 0, 1.57 ± 0.0566 fold-change vs cycle 0 and 1.43 ± 0.0639 fold-change vs cycle 0.
As to AGAGGA, the binding signal with SALL4 ZFC4 WT (HT-SELEX) amounted to 0.933 ± 0.0495 fold-change vs cycle 0; in assay [1] it was 1.09 ± 0.0506 fold-change vs cycle 0; in assay [2] it was 1.07 ± 0.0639 fold-change vs cycle 0.
Regarding ACTTTG, the binding signal with SALL4 ZFC4 WT (HT-SELEX) was found to be 1.14 ± 0.054 fold-change vs cycle 0; in assay [1], 1.27 ± 0.0366 fold-change vs cycle 0; in assay [2] it was 1.24 ± 0.052 fold-change vs cycle 0.
On the same counts, the results for AAGGGG are 0.527 ± 0.0535 fold-change vs cycle 0, 0.628 ± 0.0342 fold-change vs cycle 0 and 0.657 ± 0.0321 fold-change vs cycle 0.
For ATCCCG, in that order: 0.428 ± 0.0246 fold-change vs cycle 0, 0.4832 ± 0.00274 fold-change vs cycle 0 and 0.574 ± 0.0423 fold-change vs cycle 0.
For the sequence CACGTA, the binding signal in the assay with SALL4 ZFC4 WT (HT-SELEX) was found to be 0.686 ± 0.0318 fold-change vs cycle 0; in assay [1], 0.787 ± 0.0109 fold-change vs cycle 0; in assay [2], 0.842 ± 0.0109 fold-change vs cycle 0.
For ATCGAG, in that order: 0.776 ± 0.0249 fold-change vs cycle 0, 0.873 ± 0.0248 fold-change vs cycle 0 and 0.967 ± 0.0375 fold-change vs cycle 0.
On the same counts, the results for CTGTCC are 0.398 ± 0.039 fold-change vs cycle 0, 0.493 ± 0.0175 fold-change vs cycle 0 and 0.587 ± 0.0324 fold-change vs cycle 0.
With AAAAGT, the binding signal is 1.71 ± 0.0529 fold-change vs cycle 0 in the assay with SALL4 ZFC4 WT (HT-SELEX), 1.76 ± 0.0934 fold-change vs cycle 0 in assay [1] and 1.58 ± 0.113 fold-change vs cycle 0 in assay [2].
For CAGATG, in that order: 0.794 ± 0.0267 fold-change vs cycle 0, 0.922 ± 0.0206 fold-change vs cycle 0 and 0.959 ± 0.0159 fold-change vs cycle 0.
On the same counts, the results for AACTGT are 1.31 ± 0.0453 fold-change vs cycle 0, 1.39 ± 0.0174 fold-change vs cycle 0 and 1.34 ± 0.0563 fold-change vs cycle 0.
Take ACTTAG: the binding signal in the assay with SALL4 ZFC4 WT (HT-SELEX) came to 1.38 ± 0.0593 fold-change vs cycle 0; in assay [1] it was 1.56 ± 0.0417 fold-change vs cycle 0; in assay [2], 1.42 ± 0.0798 fold-change vs cycle 0.
CCGAAC: the values for the binding signal (with SALL4 ZFC4 WT (HT-SELEX); in assay [1]; in assay [2]) were 0.325 ± 0.00544 fold-change vs cycle 0, 0.387 ± 0.0114 fold-change vs cycle 0 and 0.512 ± 0.0786 fold-change vs cycle 0, respectively.
On the same counts, the results for AGAAAT are 2.29 ± 0.182 fold-change vs cycle 0, 2.02 ± 0.161 fold-change vs cycle 0 and 1.78 ± 0.161 fold-change vs cycle 0.
Turning to CAAATC, the binding signal in the assay with SALL4 ZFC4 WT (HT-SELEX) is 1.1 ± 0.0172 fold-change vs cycle 0; in assay [1] it was 1.18 ± 0.0162 fold-change vs cycle 0; in assay [2] it was 1.21 ± 0.0283 fold-change vs cycle 0.
Take GACTTA: the binding signal was found to be 1.27 ± 0.0397 fold-change vs cycle 0 with SALL4 ZFC4 WT (HT-SELEX), 1.4 ± 0.0678 fold-change vs cycle 0 in assay [1] and 1.33 ± 0.102 fold-change vs cycle 0 in assay [2].
